Bioassay records deposited in PubChem BioAssay by several laboratories.
CYP2C9 activ: human CYP2C9 activators, primary screen, biochemical, luminescence | Cytochrome P450 2C9 (Homo sapiens), P11712 | recombinant CYP2C9, luciferin-H conversion; hits give high values; factor 1 = untreated enzyme, 0 = blocked | activation factor at 5 µM | 96,000 compounds, 1.4% hits | AID 1024, 2008;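 active means activation factor of 2 or more for CYP2C9 at a 5 µM dose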;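 further: 0 = sulfaphenazole-blocked wells and 1 = vehicle-only wells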
Target sequence (P11712 whole entry, looked up): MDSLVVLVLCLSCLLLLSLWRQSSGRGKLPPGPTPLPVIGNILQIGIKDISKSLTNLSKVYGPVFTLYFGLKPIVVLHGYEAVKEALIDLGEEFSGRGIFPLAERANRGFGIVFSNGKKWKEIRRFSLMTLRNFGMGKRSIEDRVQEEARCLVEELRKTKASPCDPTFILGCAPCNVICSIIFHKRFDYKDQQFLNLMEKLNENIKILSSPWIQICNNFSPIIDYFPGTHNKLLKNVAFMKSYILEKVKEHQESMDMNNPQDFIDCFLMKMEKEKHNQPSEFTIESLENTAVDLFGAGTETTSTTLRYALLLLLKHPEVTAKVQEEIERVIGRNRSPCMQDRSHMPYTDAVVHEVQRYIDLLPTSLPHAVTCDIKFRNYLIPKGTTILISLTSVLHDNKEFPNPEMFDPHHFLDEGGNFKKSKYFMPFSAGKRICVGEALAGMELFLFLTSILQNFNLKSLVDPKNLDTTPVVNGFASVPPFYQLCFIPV
hDAT+cocaine: changed hDAT dopamine uptake under cocaine IC80, either direction, primary screen, cocaine antagonist project, cell-based, LLC-PK1 hDAT, [14C]-dopamine uptake, MLSMR | LLC-PK1 hDAT cells, [14C]-dopamine uptake with cocaine IC80; actives deviate in either direction | 110,000 compounds, 1.3% hits | AID 449768, 2010 | B-score at 10 µM;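 active means Z score or B-score, a plate-position-corrected score, falls beyond the plate's 99.7% confidence bounds, in either direction; inactive means both scores lie inside the 99.7% bounds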;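 further: scored against the spread of the other compound wells on the same plate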
CYP2C19 inh: blockers of cytochrome P450 2C19 activity – biochemical, luminescence, ADME assay, primary screen | CYP2C19 Supersomes, luciferin-H EGE luminescence, 30 min | inhibition, % at 5 µM | P33261 | AID 778, 2007 | 96,000 compounds, 21% hits;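 active means CYP2C19 inhibition above a set limit at 5 µM in the primary screen, cut at about 50% in these data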;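 further: plate controls were negative control wells for no effect and 2.5 mM tranylcypromine positive control for full effect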
CYP2C9 inh: blockers of cytochrome P450 2C9 activity – biochemical, luminescence, ADME assay, primary screen; inhibition, % at 5 µM; P11712; CYP2C9 Supersomes, luciferin-H conversion; 96,000 compounds, 20% hits;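 active means blocking of liver enzyme CYP2C9 beyond about 50% at 5 µM, limit read from the data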
D1 mod: D1 CRE-luciferase signal change, two-sided – cell-based, HEK293 D1, dopamine EC30, D1 allosteric modulator project, primary screen; dopamine EC30 potentiation; actives deviate in either direction; 58,000 compounds, 5.9% hits; B-score at 10 µM; D(1A) dopamine receptor (Homo sapiens), P21728;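 active means luminescence count or its row- and column-corrected plate score outside the 99.7% band of the plate's sample wells, on either side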
CYP2C19 activ: human CYP2C19 activators, primary screen, biochemical, luminescence | Cytochrome P450 2C19 (Homo sapiens), P33261 | AID 1025, 2008 | 96,000 tested, under 10 active | activation factor at 5 µM | recombinant CYP2C19, luciferin-H EGE luminescence; hits give high values; 0 = fully inhibited enzyme, 1 = untreated enzyme;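 active means activation factor of at least 2 at 5 µM in the primary screen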;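 further: 0 = wells with 2.5 mM tranylcypromine and 1 = vehicle-only wells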
An asterisk follows results filed as active; x = not tested or not shown. Most compounds without a hit are left out; they make up all but 28% or so of the library.

SMILES	CYP2C9 activ	hDAT+cocaine	CYP2C19 inh	CYP2C9 inh	D1 mod	CYP2C19 activ
O=C(Nc1ccnc(-c2cccnc2)n1)c1ccccc1Cl	0.8	0.71	24	25	x	0.8
Cn1c(/N=C/c2cccs2)nc2ccccc21	1.1	0.12	4	-8	0.043	1
Brc1ccc(C2=NC(Cc3ccccc3)CO2)cc1 (stereo not drawn)	x	0.18	x	x	x	x
CS(=O)(=O)N(CC(=O)NC1CCCC1)c1ccc2c(c1)OCCO2	0.9	-0.27	21	9	0.047	0.8
CC(C(=O)NC1CCCc2ccccc21)N1CCN(Cc2ccc3c(c2)OCO3)CC1 (stereo not drawn)	1	0.42	10	0	0.54	0.9
CC(=O)N1CCN=C1SCc1ccccc1Cl	2.6*	0.59	41	-162	-0.015	0.6
CCOC(=O)CC(=O)CSc1nc2cc(C)ccc2cc1C	1	-0.74	-12	5	x	1.1
CC(C)C(=O)N1CCC(CN=Cc2c(O)n(C3CCCCC3)c(=O)n(C3CCCCC3)c2=O)CC1	0.5	3.2*	42	47	0.093	0.6
O=C(CN1CCC2(CC1)OCCO2)c1ccc2cc[nH]c2c1	1	0.24	86*	2	-0.5	0.1
CCc1ccc(C(=O)NCc2cccs2)s1	0.5	0.036	80*	45	0.23	0.2
CCCCC(CC)C(=O)Nc1ccccc1C(=O)NC(C)C (stereo not drawn)	0.6	-0.45	10	41	0.0026	0.9
CCOC(=O)C(CC)Sc1nc(-c2ccc(OC)cc2)nc2c1c(=O)n(C)c(=O)n2C (stereo not drawn)	x	x	x	x	-0.59	x
O=C(c1ccc2c3c(cccc13)CC2)N1CCOCC1	2.1*	-1.5	34	-112	0.12	0.7
Cc1cccc(OCC(=O)OCC(=O)c2c(N)n(C)c(=O)n(C)c2=O)c1	0.9	0.63	45	10	-0.52	0.6
O=C(Cn1c(CSc2ccccc2)nc2ccccc21)Nc1ccccc1	0.3	-0.39	51*	74*	x	0.5
CCc1nc(SCc2nnc(-c3ccc(C)cc3)o2)c2c(C)c(C)sc2n1	x	0.7	x	x	x	x
Cc1ccc(NC(=O)c2noc3c2CCc2ccccc2-3)cc1	1.3	0.16	-7	-34	x	1.1
COc1ccc(N(CC(=O)N2CCc3ccccc32)S(=O)(=O)c2c(C)nn(C)c2C)cc1	0.4	0.0084	26	60*	x	0.7
CCCCNC(=O)C(Cc1ccccc1)NS(=O)(=O)c1ccc2c(c1)c(=O)n(C)c(=O)n2C (stereo not drawn)	0.5	-0.041	27	49	x	0.7
O=C(CSc1nnc(-c2ccncc2)n1Cc1ccco1)c1ccc(Cl)cc1	0.1	-0.37	95*	92*	-0.66	0.1
CCC(C)NS(=O)(=O)c1ccc(S(=O)(=O)N2CCCC3(CCCCC3)C2)cc1 (stereo not drawn)	0.3	1.2	35	74*	x	0.6
O=C(NCC1CCCO1)c1cc(-c2ccncc2)nc2ccc(S(=O)(=O)N3CCOCC3)cc12 (stereo not drawn)	0.3	0.51	72*	70*	0.77	0.3
COc1ccc(NC(=O)C23CCC(C2)C(C)(C)C3=O)cc1 (stereo not drawn)	0.8	-0.11	34	21	0.62	0.7
COc1ccc(OC)c(S(=O)(=O)N2c3ccccc3CC2C)c1 (stereo not drawn)	0.2	0.1	75*	79*	-0.7	0.3
COc1ccc(NS(=O)(=O)c2ccc3oc4ccccc4c3c2)cn1	0	-0.17	96*	99*	-0.94	0
SMILES	CYP2C9 activ	hDAT+cocaine	CYP2C19 inh	CYP2C9 inh	D1 mod	CYP2C19 activ
C=CCN1C(=O)/C(=C2/Sc3ccccc3N2C)SC1=Nc1ccccc1C	0.4	-0.58	39	56*	x	0.6
CN(CC(=O)Nc1ccc(Cl)cc1)CC(=O)Nc1cc(Cl)ccc1C#N	1.2	1.4	63*	-24	-0.0032	0.4
Cc1ccc2occ(C(c3nnnn3C3CCCC3)N3CCN(C(=O)c4ccco4)CC3)c(=O)c2c1 (stereo not drawn)	0.2	0.43	82*	83*	-0.27	0.2
CC1(C)N=C(SCC(=O)Nc2ccc(Cl)cc2Cl)C(c2ccccc2)=N1	0.4	2.3	55*	62*	x	0.5
C=CCN1C(=O)C(Cc2ccc(OCC)cc2)S/C1=N\N=C\c1cccs1 (stereo not drawn)	0.5	0.5	30	54*	x	0.7
Cc1cc(C(=O)CSc2nnc3c(Cl)cc(Cl)cn23)c(C)n1C	1	0.67	20	3	x	0.8
COc1ccc([C@H]2C=C(C(=O)O)O[C@@H](OCCCCO)C2)cc1	x	0.29	x	x	x	x
O=C(CSc1nnc(SCc2cccc3ccccc23)s1)c1ccc2c(c1)OCO2	0.4	x	52*	63*	x	0.5
CC(CCN(C)C)OC(=O)c1ccc(C(C)c2ccccc2)o1 (stereo not drawn)	0.9	-0.076	61*	10	-3.2*	0.4
CCC(=O)Nc1cc(C)c(NC(=O)c2ccccc2OC)cn1	2.6*	1.4	16	-157	2.1	0.8
CC(C)Cn1c(SCC(=O)NC(=O)NC2CCCC2)nc2ccccc21	0.6	0.71	42	43	-0.5	0.6
Cc1ccc(SCc2nc3ccccc3n2CC(=O)Nc2c(C)cccc2C)cc1	0.6	0.64	9	36	x	0.9
C/C(=N\OC(=O)c1ccc(OC(C)C)cc1)c1ccc(C)c(C)c1	0.4	0.51	56*	56*	x	0.4
OC12CCCCC1C(c1ccc3c(c1)OCO3)N(Cc1ccccc1F)CC2 (stereo not drawn)	0.1	x	98*	95*	0.9	0
O=C(CCN1C(=O)COc2ccccc21)NCCCN1CCN(c2ccccc2F)CC1	1	1.3	4	3	-3.1*	1
CC(=O)Nc1ccc(-c2nnc(SCC(=O)n3c4c(c5ccccc53)CCCC4)n2C)cc1	0.5	0.51	34	46	-0.059	0.7
C=CCc1c(O)nc(SCC(=O)c2ccccc2)[nH]c1=O	0.6	-0.0046	4	38	x	1
CCC(=O)N1CC2(CC(c3cccc(NC(=O)COc4ccc(Cl)cc4)c3)=NO2)C[C@@H]1C(N)=O (stereo partly drawn)	x	-0.72	x	x	x	x
CC1(O)C(=O)C=C2C=C(c3ccsc3)OC=C2C1=O (stereo not drawn)	x	-0.74	x	x	x	x
